This note sets out measurements from PubChem BioAssay (Tox21).

The structures appear in SMILES notation. Several values for one entry are separate records, joined by “and”; a condition that tells them apart may be missing. Identical values can stand only once. Results filed as inconclusive are left out. Where a call stands in place of a potency, no number is given. More than one record can exist for a structure, and the calls need not agree. Activity calls are given as the source filed them. Unless noted, the call rests on the fitted dose curve; in most records, active means well fitted cell-killing curve with a large enough effect in the repeat runs (not every such curve was filed as active); inconclusive means weak or mixed curves, or effect the other way; inactive means no such curve, though single readings can be large or run the other way.
Potency means the concentration at half of the fitted maximal effect.

Nuclear receptor subfamily 1 group I member 3 (Homo sapiens), sequence (Q14994 whole entry, looked up): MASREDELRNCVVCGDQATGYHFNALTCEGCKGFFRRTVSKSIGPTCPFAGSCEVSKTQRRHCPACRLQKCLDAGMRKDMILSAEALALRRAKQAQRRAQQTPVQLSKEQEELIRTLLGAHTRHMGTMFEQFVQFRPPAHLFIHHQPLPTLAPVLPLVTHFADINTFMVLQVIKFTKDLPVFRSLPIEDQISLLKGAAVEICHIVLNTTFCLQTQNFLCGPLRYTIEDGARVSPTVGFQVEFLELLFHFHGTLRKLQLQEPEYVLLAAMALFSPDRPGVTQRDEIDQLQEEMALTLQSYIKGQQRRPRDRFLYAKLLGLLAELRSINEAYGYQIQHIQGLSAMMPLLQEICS

For the first assay, the target named is Nuclear receptor subfamily 1 group I member 3 (Homo sapiens) (UniProt Q14994). The assay can be described thus: qHTS assay to identify small molecule agonists of the constitutive androstane receptor (CAR) signaling pathway (AID 1224839; active means well fitted activation curve with a large enough effect in the repeat runs; further: nearly all actives have a fitted effect of over 15% in size). The following applies: HepG2 hCAR CYP2B6-luciferase, agonist mode, 24 h; series mostly up to 92.4 µM; activation: at the top concentration. A digest of the protocol:
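A 15-concentration quantitative screen uses HepG2 cells co-transfected stably with human CAR and CYP2B6-2.2kb reporter. Treatment lasts 24 h with 0.75 uM PK11195 final present; ONE-Glo luminescence is the signal.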
On to `CCC(C)CO` (stereo unspecified), for which the Potency entry was “inactive”.

Consider `O=C1OC2(c3cc(Br)c(O)c(Br)c3Oc3c2cc(Br)c(O)c3Br)c2c(Cl)c(Cl)c(Cl)c(Cl)c21`, for which the Potency entry is “inactive”.

As for `CC(CCC(=O)O)(c1ccc(O)cc1)c1ccc(O)cc1`, the Potency result is “inactive”.

Consider `C[C@]12CC[C@H]3[C@@H](CCC4=CC(=O)CC[C@@]43C)[C@@H]1CC[C@@H]2C(=O)CO`, for which the Potency result is “inactive”.

As for `Nc1ncnc2nc[nH]c12`, the Potency result is “inactive”.

With `CC(C)OB(OC(C)C)OC(C)C`, the Potency entry was “inactive”.

Take `C#C[C@]1(O)CC[C@H]2[C@@H]3CCc4cc(OC)ccc4[C@H]3CC[C@@]21C`: the Potency was 27.3 µM (active) and 23.7 µM (active).

`Clc1nc(Cl)c(Cl)c(Cl)c1Cl`: the “activation” value was 8.79% (inactive).

For the molecule `CCCC(=O)O`, the Potency entry was “inactive”.

In the case of `c1cc(-c2ccncc2)ccn1`, the Potency entry is “inactive”.

As for `C=C(C)C(=O)OCCOC(=O)C(=C)C`, the Potency entry is “inactive”.

As for `O=C(c1ccccc1)c1ccccc1O`, the Potency entry was “inactive”.

For `CCCCC(CC)COC(=O)c1ccc(N(C)C)cc1` (stereo unspecified), the Potency was 24.5 µM (active) and inactive.

For `CC1=CC2C3CC(C=C3C)C2C1` (stereo unspecified), the Potency entry is “inactive”.

For `COC(=O)C1=C(C)NC(C)=C(C(=O)OCCN(C)Cc2ccccc2)C1c1cccc([N+](=O)[O-])c1` (stereo unspecified), the Potency entry is “inactive”.

With `CC(=O)Oc1ccccc1C(=O)Nc1ncc([N+](=O)[O-])s1`, the Potency is 556 nM (active) and 473 nM (active).

For the molecule `c1ccc2cc(Nc3ccc(Nc4ccc5ccccc5c4)cc3)ccc2c1`, the Potency entry is “inactive”.

In the case of `Cc1ccc(C)c(O)c1C`, the Potency result was “inactive”.

Consider `CC(C)Oc1ccc2c(=O)c(-c3ccccc3)coc2c1`, for which the Potency is 1.5 µM (active) and 2.11 µM (active).

For the molecule `OC(CCl)CCl`, the Potency entry was “inactive”.

In the case of `Cn1cnc([N+](=O)[O-])c1Sc1ncnc2nc[nH]c12`, the Potency entry is “inactive”.

For the molecule `O=C(/C=C/c1ccccc1)OCc1ccccc1`, the Potency was 29.8 µM (active).

Test system in a further assay: not listed separately
The assay can be described thus: qHTS assay to identify small molecule antagonists of the estrogen related receptor signaling pathway with the pleiotropic PPARgamma coactivator (PGC) from Tox21 10K library - cell viability counter screen (AID 1224840). Further: nearly all actives have a fitted effect of over 40% in size. Particulars: PGC/ERR reporter cells viability, CellTiter-Fluor, 17.5 h; series mostly up to 92.4 µM; viability change, negative = cytotoxic: at the top concentration. A digest of the protocol: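 Seeded PGC/ERR cells (2,000/well, 6 h, 37 C/5% CO2) get compound by pin tool; 17.5 h incubation at 37 C; CellTiter-Fluor added, 30 min, fluorescence measured.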
For orientation: In qHTS, concentration-response curves come from the screen itself.
For the molecule `OC[C@H]1O[C@@H]2O[C@H]3[C@H](O)[C@@H](O)[C@@H](O[C@H]4[C@H](O)[C@@H](O)[C@@H](O[C@H]5[C@H](O)[C@@H](O)[C@@H](O[C@H]6[C@H](O)[C@@H](O)[C@@H](O[C@H]7[C@H](O)[C@@H](O)[C@@H](O[C@H]8[C@H](O)[C@@H](O)[C@@H](O[C@H]1[C@H](O)[C@H]2O)O[C@@H]8CO)O[C@@H]7CO)O[C@@H]6CO)O[C@@H]5CO)O[C@@H]4CO)O[C@@H]3CO`, the Potency entry was “inactive”.

`CCCCC(CC)COCC1CO1` (stereo unspecified): the Potency result is “inactive”.

For `Cc1cccc(C(=O)O)c1`, the Potency result was “inactive”.

Turning to `O=[N+]([O-])c1ccc2c(c1)Cc1ccccc1-2`, the Potency entry was “inactive”.

With `CCCCC/C=C/C=C/C=O`, the “viability change, negative = cytotoxic” value is -6.32% (inactive).

`O=c1oc(=O)c2cc3c(=O)oc(=O)c3cc12`: the Potency entry is “inactive”.

Turning to `Cc1c(OCC(F)(F)F)ccnc1CS(=O)c1nc2ccccc2[nH]1` (stereo unspecified), the “viability change, negative = cytotoxic” value was -8.06% [at 42.5 µM] (inactive).

With `CCC(C)c1ccccc1O` (stereo unspecified), the Potency entry was “inactive”.

Consider `Nc1ncn([C@@H]2O[C@H](CO)[C@@H](O)[C@H]2O)c(=O)n1`, for which the “viability change, negative = cytotoxic” value is -25% [at 42.5 µM] (inactive).

Turning to `CC(C)OC(=O)C(C)(C)Oc1ccc(C(=O)c2ccc(Cl)cc2)cc1`, the Potency entry was “inactive”.

As to `Cc1ccc2c(n1)Oc1ccc(C(C)C(=O)OCC(=O)N(C)C)cc1C2` (stereo unspecified), the Potency entry was “inactive”.

As to `Brc1cc(Oc2cc(Br)c(Br)c(Br)c2Br)c(Br)c(Br)c1Br`, the Potency entry is “inactive”.

For the molecule `CCCCOCCOCCOCCO`, the Potency entry was “inactive”.

For `CCCCC(CC)COP(=O)(OCC(CC)CCCC)OCC(CC)CCCC` (stereo unspecified), the Potency result is “inactive”.

Turning to `CCOC(=O)C(C#N)=C(c1ccccc1)c1ccccc1`, the Potency result is “inactive”.

On to `CC(C(=O)O)c1cccc(C(=O)c2ccccc2)c1` (stereo unspecified), for which the Potency result was “inactive”.

As for `CCC(C)CO` (stereo unspecified), the Potency entry was “inactive”.

On to `O=C1OC2(c3cc(Br)c(O)c(Br)c3Oc3c2cc(Br)c(O)c3Br)c2c(Cl)c(Cl)c(Cl)c(Cl)c21`, for which the Potency is 4.86 µM (active) and 29.5 µM (active).

In the case of `CC(CCC(=O)O)(c1ccc(O)cc1)c1ccc(O)cc1`, the Potency entry was “inactive”.

Turning to `C[C@]12CC[C@H]3[C@@H](CCC4=CC(=O)CC[C@@]43C)[C@@H]1CC[C@@H]2C(=O)CO`, the “viability change, negative = cytotoxic” value was 1.29% [at 42.5 µM] (inactive).

On to `Nc1ncnc2nc[nH]c12`, for which the Potency result is “inactive”.

As for `CC(C)OB(OC(C)C)OC(C)C`, the Potency entry was “inactive”.

Take `C#C[C@]1(O)CC[C@H]2[C@@H]3CCc4cc(OC)ccc4[C@H]3CC[C@@]21C`: the Potency result is “inactive”.

Regarding `Clc1nc(Cl)c(Cl)c(Cl)c1Cl`, the Potency result was “inactive”.

Turning to `CCCC(=O)O`, the Potency result was “inactive”.

As for `c1cc(-c2ccncc2)ccn1`, the Potency entry is “inactive”.

Turning to `C=C(C)C(=O)OCCOC(=O)C(=C)C`, the Potency entry was “inactive”.

For `O=C(c1ccccc1)c1ccccc1O`, the Potency entry was “inactive”.

Regarding `CCCCC(CC)COC(=O)c1ccc(N(C)C)cc1` (stereo unspecified), the Potency result was “inactive”.

As to `CC1=CC2C3CC(C=C3C)C2C1` (stereo unspecified), the Potency result was “inactive”.

Consider `COC(=O)C1=C(C)NC(C)=C(C(=O)OCCN(C)Cc2ccccc2)C1c1cccc([N+](=O)[O-])c1` (stereo unspecified), for which the Potency is 30.5 µM (active) and 26.6 µM (active).

For the molecule `CC(=O)Oc1ccccc1C(=O)Nc1ncc([N+](=O)[O-])s1`, the Potency was 15.7 µM (active) and 23.7 µM (active).

On to `c1ccc2cc(Nc3ccc(Nc4ccc5ccccc5c4)cc3)ccc2c1`, for which the Potency entry was “inactive”.

As for `CCCCc1oc2ccccc2c1C(=O)c1cc(I)c(OCCN(CC)CC)c(I)c1`, the Potency was 43.6 µM (active).

`Cc1ccc(C)c(O)c1C`: the Potency result was “inactive”.

Regarding `CC(C)Oc1ccc2c(=O)c(-c3ccccc3)coc2c1`, the Potency entry is “inactive”.

Consider `OC(CCl)CCl`, for which the Potency entry was “inactive”.

On to `Cn1cnc([N+](=O)[O-])c1Sc1ncnc2nc[nH]c12`, for which the “viability change, negative = cytotoxic” value is -20.9% [at 42.5 µM] (inactive).

As for `O=C(/C=C/c1ccccc1)OCc1ccccc1`, the Potency entry is “inactive”.
